Laboratory results as given in PubChem BioAssay AID1347145 (National Center for Advancing Translational Sciences (NCATS), 2019).
Records with an inconclusive call do not appear. Calls of active or inactive are those of the source. Calls come from the whole dose curve; as a rule, active = well fitted inhibition curve with a large enough effect; inconclusive = small, poorly fitted or top-dose-only effect; inactive = no such curve, though single readings can be large or run the other way.

target: N-terminal Xaa-Pro-Lys N-methyltransferase 1 (Homo sapiens) (UniProt Q9BV86); assay: qHTS Assay for Inhibitors of N-terminal methyltransferase 1 (NTMT1): MTaseGlo Assay Confirmatory Screen, Round 1; settings: Recombinant NTMT1, MTase-Glo SAH luminescence; series mostly up to 57.1 µM; activity change, negative = inhibition: at the top concentration
How it was run: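 Luminescence from MTase-Glo conversion of SAH to ATP measured activity after a 30 min RT reaction with 1 µM SPKRIA substrate, 100 µM SAM and 125 nM enzyme. Normalization used no-enzyme and DMSO controls, followed by Hill fitting.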
Note: 0% is about no effect.

Chain of N-terminal Xaa-Pro-Lys N-methyltransferase 1 (Homo sapiens) (Q9BV86 whole entry, looked up): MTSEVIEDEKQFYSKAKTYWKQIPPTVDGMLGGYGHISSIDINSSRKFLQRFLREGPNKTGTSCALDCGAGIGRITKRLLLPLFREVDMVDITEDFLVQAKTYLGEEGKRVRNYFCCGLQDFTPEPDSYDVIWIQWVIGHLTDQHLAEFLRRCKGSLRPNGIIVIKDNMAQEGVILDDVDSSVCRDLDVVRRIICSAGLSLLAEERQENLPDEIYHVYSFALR

Activity change, negative = inhibition, inactive:
CNc1nc2c(N)ncnc2n1[C@@H]1O[C@@H]2COP(=O)(O)O[C@H]2[C@H]1O 18.5%
COc1cc2nc(N3CC[C@@H](N(C)C)C3)nc(NC3CC3)c2cc1OC 17.4%
CCN1CCN(c2nc(NC3CC3)c3cc(OC)c(OC)cc3n2)CC1 0.219%
Nc1ncnc2c1ncn2[C@H]1C[C@H](O)[C@@H](CO)O1 15.6%
COc1cc2nc(N3CCN(C(N)=O)CC3)nc(NC3CC3)c2cc1OC -13.1%
COc1cc2nc(N3CCCN(C)CC3)nc(NC(C)C)c2cc1OC -0.0463%
COCCCCOc1cc2nc(N3CCCN(C)CC3)nc(NC3CCN(C)CC3)c2cc1OC -10%
Nc1ncnc2c1ncn2[C@@H]1O[C@H](CO)C[C@@H]1O -8.62%
COc1cc2c(NC3CCN(C)CC3)nc(N3CCCCC3)nc2cc1OCCOCCN1CCCC1 -17.5%
COc1cc2nc(N3CC[C@H](N(C)C)C3)nc(NC3CC3)c2cc1OC 3.23%
OC[C@H]1O[C@@H](n2cnc3c(N[C@H]4C[C@H]5CC[C@@H]4C5)ncnc32)[C@H](O)[C@@H]1O 5.14%
COc1cc2c(NC3CCN(C)CC3)nc(N3CCCN(C)CC3)nc2cc1OCCCN1CCOCC1 -9.55%
CCN(c1cc(C#CCN2CCOCC2)cc(C(=O)NCc2c(C)cc(C)[nH]c2=O)c1C)C1CCC(N(C)CCOC)CC1 (configuration not stated) -5.53%
Cc1cc(C)c(CNC(=O)c2cc(-c3ccc(CN4CCOCC4)cc3)cc3c2cnn3C2CCCC2)c(=O)[nH]1 -3.08%
Nc1nc2c(ncn2[C@@H]2O[C@H](CO)[C@@H](O)[C@H]2O)c(=O)[nH]1 2.58%
CNc1ncnc2c1ncn2[C@@H]1O[C@H](CO)C(O)[C@H]1O (some centres not stated) 215%
C[C@H](Cc1ccccc1)Nc1ncnc2c1ncn2[C@@H]1O[C@H](CO)[C@@H](O)[C@H]1O 0.792%
CNC(=O)[C@H]1O[C@@H](n2cnc3c(N)ncnc32)[C@H](O)[C@@H]1O -5.55%
COc1cc2nc(N3CCCN(C)CC3)nc(N(C)C)c2cc1OC 4.38%
Nc1ncnc2c1[nH]c(=S)n2C1OC(CO)C(O)C1O (configuration not stated) 0.076%
COc1cc2nc(NC3CCN(C)CC3)nc(NC3CCN(C)CC3)c2cc1OC -9.76%
COc1cc2c(NC3CCN(C(C)C)CC3)nc(N3CCCN(C)CC3)nc2cc1OCCOCCN(C)C -17.7%
Nc1nc(Cl)nc2c1ncn2[C@@H]1O[C@H](COP(=O)(O)OP(=O)(O)OP(=O)(O)O)C(O)[C@H]1O (some centres not stated) 65.2%
Nc1nc2c([nH]c(=O)n2[C@@H]2O[C@H](CO)[C@@H](O)[C@H]2O)c(=O)[nH]1 -0.0532% [at 6.33 µM]
CCC(CC)n1ccc2c(C(=O)NCc3c(C)cc(C)[nH]c3=O)cc(C#N)cc21 14.8%
COc1cc2nc(N3CCOCC3)nc(NC3CC3)c2cc1OC -4.12%
Nc1ncnc2c1nc(Br)n2C1OC(CO)C(O)C1O (configuration not stated) -7.93%
Cn1cnc2c(ncn2[C@@H]2O[C@H](CO)[C@@H](O)[C@H]2O)c1=N 20.8%
Nc1[nH]c(=O)nc2c1ncn2C1OC(CO)C(O)C1O (configuration not stated) 0.715%
Nc1ncnc2c1ncn2C1CC(O)C(CO)O1 (configuration not stated) 25.8%
OC[C@H]1O[C@H](n2cnc3c(N[C@H]4CCC[C@@H]4O)ncnc32)[C@H](O)[C@@H]1O 19.1%
COC1C(O)C(CO)OC1n1cnc2c(NC3CCCCC3)ncnc21 (configuration not stated) -3.48%
COc1cc2nc(Nc3ccccc3)nc(NC3CC3)c2cc1OC -11.4%
CCCC(=O)Nc1ncnc2c1ncn2[C@@H]1O[C@@H]2COP(=O)(O)O[C@H]2[C@H]1OC(=O)CCC 7.24%
Cc1ccccc1CNc1ncnc2c1ncn2[C@@H]1O[C@H](CO)[C@@H](O)[C@H]1O 14.4%
C=C1OC(CO)(n2cnc3c(N)ncnc32)C(O)C1O (configuration not stated) 5.77%
O=S(=O)(O)c1ccc(Nc2ncnc3c2ncn3[C@@H]2O[C@H](CO)[C@@H](O)[C@H]2O)cc1 11.4%
